# Key:
# [1] = system: SMC4; design: species or system human, MV4-11 + K-562 + COLO205 + SK-N-BE2 + OVCAR-8; conditions: read-out: apparent Kd; compound concentrations: 100 nM and 1000 nM (sheet 'Samples'), CATDS: 0.57123951593094102; n = 1
# [2] = system: SIK2; design: species or system human, MV4-11 + K-562 + COLO205 + SK-N-BE2 + OVCAR-8; conditions: read-out: apparent Kd; compound concentrations: 100 nM and 1000 nM (sheet 'Samples'), CATDS: 1; n = 1
Structure (SMILES),potency estimated from few doses [1] [µM],potency estimated from few doses [2] [µM]
CCCNC(=O)Nc1ccc(N(C)c2ccnc(NC3CC3)n2)cc1 [GW818933X],1.12,–
NS(=O)(=O)c1cccc(-c2cc3ccncc3cc2OCc2ccccc2)c1 [GSK980961A],–,1.6
